Screening results from PubChem BioAssay.
Shown are actives, neighbours in structure and some others; about 21% of the full set was active somewhere.
Pf growth 48h – inhibits P. falciparum growth in the first generation, 48 h | P. falciparum luciferase growth in erythrocytes, 48 h | Potency, µM (top dose mostly 28.7 µM), inactives show top-dose activity change, negative = inhibition, usual class: inhibitors | 5.9% of 310,000 active; also: potency is read from the fitted curve at half-maximal effect; % is scaled to controls: 0 for no effect and ±100 for the full control effect
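Luciferase-expressing P. falciparum in infected erythrocytes (2% hematocrit, 0.1% parasitemia final) in RPMI 1640/0.5% Albumax were exposed to compound for 48 hours at 37 C, 5% CO2; growth read as luminescence.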
Shiga toxin inh – inhibitors of Shiga toxin in Vero cells; AID 2315; inhibition, % at 38.7 µM; Vero cells, Shiga toxin protein synthesis inhibition reporter; 9.2% of 290,000 active; in the data active = inhibition mostly above about 28%, no sharp cut-off; inactive = mostly below about 43%; also: 0% is about no effect
NS1 function inh – influenza NS1 inhibition | Potency, µM (doses to about 46.1 µM), for the others: at the highest dose activity, positive = more growth | 0.4% of 270,000 active; calls by dose curve; also: potency is read from the fitted curve at half-maximal effect; actives are rising curves; nearly all actives have a fitted effect of over 50% in size
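OD600 was taken as the measure of yeast growth restored by compound in an NS1-expressing S. cerevisiae strain. Cells had been washed out of glucose medium and diluted 1:100 into galactose -URA medium, pH 6.0.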
Cycloheximide cs – counter-screen for Shiga toxin inhibitors: cycloheximide protein synthesis inhibition | cell reporter, cycloheximide protein synthesis inhibition counterscreen | max response, % | 12% of 300,000 active | AID 2314; in the data active = max response mostly above about 13%, no sharp cut-off; inactive = mostly below about 14%; also: read at 38.3 µM for the half of the compounds with a filed dose; 0% is about no effect
Pf growth 96h – P. falciparum growth inhibition at 96 hour, primary screen for plastid delayed-death inhibitors; AID 504834; Potency, µM (top dose mostly 28.7 µM), for inactives: top-dose activity change, negative = inhibition, most hits filed as inhibitors; 6.9% of 320,000 active; P. falciparum luciferase reporter growth, 96 h; also: potency is read from the fitted curve at half-maximal effect; % is scaled to controls: 0 for no effect and ±100 for the full control effect
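Infected RBCs, 2% Hct / 0.05% parasitemia final; luciferase-reporter P. falciparum; cpd 96 h, 37 C, 5% CO2; luciferase detection reagent; luminescence.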
The depositor's hits bear a star; ? = inconclusive; nt = not tested or not shown. Unless noted, calls follow the shape of the dose curve; as a rule, active = well fitted inhibition curve with a large enough effect; inconclusive = small, poorly fitted or top-dose-only effect, or another doubt; inactive = no such curve, though single readings can be large or run the other way.

SMILES	Pf growth 48h	Shiga toxin inh	NS1 function inh	Cycloheximide cs	Pf growth 96h
COc1ccc2c(c1)c1nc3ccccc3nc1n2Cc1ccc(OC(C)C)c(OC)c1	12µM*	-7	1%	-4	?
O=C(OCC(=O)c1ccccc1Cl)c1cnccn1	10%	-6	6%	-3	24%
O=C(NCC(=O)N1CCCCC1)c1ccc(Cl)cc1Cl	nt	58*	7%	49*	203%
CC(OC(=O)c1ccc(Cl)nc1)C(=O)NC1(C#N)CCCCC1 (centres undefined)	31%	nt	nt	nt	20%
Cc1cc(NC(=O)c2cc(-c3cccs3)on2)no1	23%	114*	-16%	29*	6%
Cc1ccc(CCNC(=O)C2CCCN(S(=O)(=O)c3c(C)nn(C)c3C)C2)cc1 (centres undefined)	nt	-11	-2%	-5	-15%
COc1ccc(N2Cc3ccccc3C2=O)cc1	-20%	nt	-14%	35*	2.9µM*
CCOC(=O)c1c(C)c(C)n2c1NC(=O)C2	nt	nt	27%	nt	nt
COc1cc(-c2nc3ccccc3c(=O)n2N)cc(OC)c1OC	13%	-2	10%	-2	?
CCN(CC)S(=O)(=O)c1ccc(C(=O)NCC(c2cccs2)N2CCOCC2)cc1 (centres undefined)	-14%	-9	-13%	1	?
CC(C)C[C@H](NC(=O)c1nc[nH]c1C(=O)NC1CCN(C(=O)OC(C)(C)C)CC1)C(=O)OCc1ccccc1	?	-10	?	3	12µM*
CCCCCCC(c1c(C)n(C)n(-c2ccccc2)c1=O)c1c(C)n(C)n(-c2ccccc2)c1=O	13µM*	-7	-4%	-3	7%
O=C(Nc1ccc(F)cc1)Nc1cnccn1	8%	17	-3%	13*	40%
O=C(NCC1CCCO1)/C(=C/c1ccccc1F)NC(=O)c1ccccc1 (centres undefined)	12%	-5	4%	-3	?
c1cncc(-c2csc(NCc3ccco3)n2)c1	nt	38*	-47%	32*	?
CCOc1cc(S(=O)(=O)N2CCCCC2)ccc1F	4%	-21	-6%	-1	nt
C=CCOc1cccc(/C=C/c2nc3ccccc3c(=O)[nH]2)c1	nt	71*	2%	41*	-69%
CC(C(=O)NC1=NCCS1)(C(F)(F)F)C(F)(F)F	-2%	10	-4%	-4	nt
C=CCN(C(=O)CSC1=NC(=O)CN1C(C)=O)c1nc(C)c(-c2ccccc2)s1	0%	50	4%	30*	199%
CCn1ccnc1CN1CCc2c([nH]c3ccccc23)C1CC(C)C (centres undefined)	?	-9	0%	-1	?
O=S(=O)(c1cc(F)cc(F)c1)N1CCN(c2ncccn2)CC1	-21%	-7	-4%	-5	0%
CC(=O)NC(Cc1ccc(C(C)C)cc1)C(=O)NC1CCN(C(=O)c2cccc(C)c2)CC1 (centres undefined)	?	17	2%	-3	?
O=C(N[C@H]1CCC(=O)N([C@H](CSc2ccccc2)Cc2ccccc2)CC1)OCc1ccccc1	?	10	-13%	7	8.3µM*
O=C(Nc1cccc(NC(=O)c2cccs2)c1)c1ccc(F)cc1	3%	4	2%	-2	19%
O=C(COC(=O)c1n[nH]c2ccccc12)NCCc1ccc(Cl)cc1	1%	nt	nt	nt	5%
SMILES	Pf growth 48h	Shiga toxin inh	NS1 function inh	Cycloheximide cs	Pf growth 96h
CCn1nc(C)c(CNC(=O)CCc2nnc(Cc3c[nH]c4ccccc34)o2)c1C	?	-1	-1%	-2	-20%
CC12CCC(C(=O)Nc3ccccc3Cl)(C(Br)C1=O)C2(C)C (centres undefined)	-19%	15	-2%	-1	?
CCCCOc1ccc(C(=O)N2CCCC2)cc1	106%	103*	-7%	36*	nt
O=C(O)Cc1sc(Nc2ccc(F)cc2)nc1-c1cccs1	59%	60*	nt	30*	76%
Cc1ccc(C(=O)NCCCc2ccccc2)c(C)c1	95%	60*	-6%	42*	183%
O=C(Cc1ccccc1)NNC(=O)c1ccc(Br)o1	28%	2	7%	-2	4%
COc1cc2cc(C#N)c(SCC(=O)Nc3cc(C)on3)nc2cc1OC	?	-11	-6%	-4	1%
Cc1cccc(-n2c(SCC(=O)N3CC(=O)Nc4ccccc43)nc3ccccc3c2=O)c1C	?	14	?	-4	3.7µM*
NCCc1nnc(SCc2ccccc2)o1	11%	-21	0%	-6	nt
Cc1nc(N2CCN(C)CC2)c2sc(=S)n(C)c2n1	nt	-12	-4%	-4	9.3µM*
